Results: PubChem BioAssay AID720518 (National Center for Advancing Translational Sciences (NCATS), 2013)
Records with an inconclusive call do not appear. Where a call stands in place of a potency, no number is given. Active and inactive are the calls of the source. The call rests on the fitted dose curve.

experiment: qHTS for Inhibitors of Cell Surface uPA Generation: Wild-type Protective Antigen (WT-PrAg) Counterscreen for Cherry-picked Compounds; details: cells, WT protective antigen toxicity counterscreen; series mostly up to 115 µM

Compound	Potency
Cc1cc(C)cc(NC(=O)C(OC(=O)c2ccc(O)cc2)c2ccccc2)c1 (stereo not drawn)	inactive
CCOC(=O)C1CCN(C(=O)COC(=O)c2c(C)c(CC)nc3ccccc23)CC1	inactive
COc1ccc(NS(=O)(=O)c2cc3c(cc2C)NC(=O)CO3)c(OC)c1	inactive
O=C(Nc1ccc(NC(=O)c2ccco2)c(Cl)c1)c1ccccc1	inactive
O=C(c1cc2cc([N+](=O)[O-])ccc2s1)N1CCOCC1	inactive
CCN(C(=O)c1c(C)noc1C)c1c(N)n(Cc2ccccc2)c(=O)[nH]c1=O	inactive
Cc1noc(C)c1COc1ccc(C(=O)N2CCN(S(=O)(=O)c3ccc(Cl)cc3)CC2)cc1	inactive
CC(CCc1ccccc1)NC(=O)c1ccc(NC(=O)c2cccc(Br)c2)cc1 (stereo not drawn)	inactive
CCCC1=NN(C(=O)Cc2ccc(OC)cc2)C(O)(C(F)(F)F)C1 (stereo not drawn)	inactive
CNC(=O)[C@@H]1CCC(=O)N1	inactive
CCCCn1c(=NC(=O)c2ccco2)c(C(=O)OCC)cc2c(=O)n3cccc(C)c3nc21	inactive
COc1ccc(C(=O)CC2(C(=O)O)CCCCC2)cc1	inactive
COc1ccc(Cc2nnc(Nc3ccc(C)cc3)o2)cc1OC	inactive
N#Cc1cccc(NC(=O)Cn2cnc(S(=O)(=O)N3CCOCC3)c2)c1	inactive
COc1ccc2c(ccn2S(=O)(=O)c2ccccc2)c1	inactive
CCOC(=O)N1CCN(C(=O)c2ccc3c(c2)sc2nc(-c4ccc(OC)cc4)cn23)CC1	inactive
O=C(O)CNC(=S)N(Cc1ccccc1)Cc1cccnc1	inactive
CCC(COC)NC(=O)CCc1nnc(Cc2c[nH]c3ccccc23)o1 (stereo not drawn)	inactive
